In this assay the target is E3 ubiquitin-protein ligase XIAP (Homo sapiens) (UniProt P98170). The experiment in a line: XIAP binders, primary screen, biophysical, small-molecule microarray, fluorescence 635 nm (AID 1181).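 Note: score merges 667 nm emission and signal to noise over triplicate slides.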 The conditions noted are these: small-molecule microarray binding, higher = more signal.
Chain of E3 ubiquitin-protein ligase XIAP (Homo sapiens) (P98170 whole entry, looked up): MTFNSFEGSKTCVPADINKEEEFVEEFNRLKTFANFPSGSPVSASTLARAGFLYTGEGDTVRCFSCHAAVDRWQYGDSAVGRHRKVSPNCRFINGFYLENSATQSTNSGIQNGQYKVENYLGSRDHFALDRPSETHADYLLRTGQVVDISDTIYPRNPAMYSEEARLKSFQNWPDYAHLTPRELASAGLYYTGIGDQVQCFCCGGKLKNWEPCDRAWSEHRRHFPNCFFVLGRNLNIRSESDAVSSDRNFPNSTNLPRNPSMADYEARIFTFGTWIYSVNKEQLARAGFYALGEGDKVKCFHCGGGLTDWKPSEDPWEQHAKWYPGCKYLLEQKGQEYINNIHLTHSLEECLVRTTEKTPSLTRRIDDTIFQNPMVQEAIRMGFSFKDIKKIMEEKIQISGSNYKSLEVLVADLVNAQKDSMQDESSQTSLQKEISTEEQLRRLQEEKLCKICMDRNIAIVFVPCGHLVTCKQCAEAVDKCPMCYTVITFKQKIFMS
`N#Cc1ccc(NN2C(C(O)c3ccccc3)C=CC3C(=O)N(c4ccccc4)C(=O)C32)cc1` (configuration not stated) gave a composite z-score of -0.0062. Take `O=C(NCc1ccccc1)[C@]1(Cc2ccccc2)N=C(c2ccc(OCCCO)cc2)O[C@@H]1c1ccccc1`: the composite z-score is 0.0871. In the case of `CC(C)CCC[C@@H](C)[C@H]1CC[C@@]2(C)C3=C(CC[C@]12C)[C@@]1(C)CC[C@H](OC(=O)C(C)(C)C)C(C)(C)C1CC3` (some centres not stated), the composite z-score was 0.0356. As to `NC(=O)NCC#Cc1ccc2c(c1)[C@]1(C(=O)N2)[C@H](c2ccc(OCCO)cc2)N2[C@H](c3ccccc3)[C@H](c3ccccc3)OC(=O)[C@H]2[C@@H]1C(=O)N1CCCCCCC1`, the composite z-score came out at 0.531. With `[N-]=[N+]=Nc1ccccc1[C@H]1OC(c2ccc(OCCCO)cc2)=N[C@@]1(Cc1ccccc1)C(=O)NCc1ccccc1`, the composite z-score was 0.0917. Next, `COCCOC(=O)N1C(=O)[C@@]2(c3cc(C#CCC(C(=O)OC)C(=O)OC)ccc31)[C@H](C(=O)N1CCCCCCC1)[C@H]1C(=O)O[C@H](c3ccccc3)[C@H](c3ccccc3)N1[C@@H]2c1ccc(O)cc1`: 0.312. Regarding `C=CC[C@]1(C(=O)NCC(O)CO)N=C(c2ccc(OCCCO)cc2)O[C@H]1c1ccccc1N=[N+]=[N-]` (some centres not stated), the composite z-score is -0.106. Next, `O=C(Nc1cc(Br)ccc1C(=O)NCc1cccc(O)c1)c1ccccc1`: 0.41.

In turn, `CC1CC/C=C\[C@H]2OC34C=CCN(c5ccc(Cl)cc5)C(=O)[C@H]3N(C(CO)C(C)C)C(=O)[C@]4(C)C2C(=O)O1` (some centres not stated) displayed a composite z-score of 0.0808. `CC1=C2[C@@H](CCc3ccccc3)OB(O)C[C@@H]2[C@@H]2C(=O)C=CC(=O)[C@@H]2C1` had a composite z-score of 0.0325. Molecule `[N-]=[N+]=NCc1ccccc1C[C@]1(C(=O)NCCN2CCOCC2)COC(c2ccc(OCCCO)cc2)=N1` showed a composite z-score of -0.0125. For the molecule `COc1ccc(CCNC(=O)[C@@H]2c3ccccc3C(=O)N(Cc3ccccc3)[C@H]2c2ccc(CO)cc2)cc1`, the composite z-score is -0.0272. As for `C=CC[C@@]1(C(=O)NCC(O)CO)N=C(c2ccc(OCCCO)cc2)O[C@@H]1c1ccccc1` (some centres not stated), the composite z-score is -0.0374. For the molecule `CO[C@H]1O[C@H](CO)[C@@H](OC(=O)Nc2cccc(F)c2)[C@H](OC(=O)Nc2ccc3c(c2)OCO3)[C@H]1OC(=O)Nc1ccc2c(c1)OCO2`, the composite z-score was 0.652. `COc1ccc(C#Cc2ccc3c(c2)[C@]2(C(=O)N3)[C@H](c3ccc(OCCO)cc3)N3[C@H](c4ccccc4)[C@H](c4ccccc4)OC(=O)[C@H]3[C@@H]2C(=O)N2CCN(c3ncccn3)CC2)cc1` came in with a composite z-score of 0.16. Next, `COCC(=C=CC[C@@H](O)c1ccccc1OCCO)C[C@@H](O)c1ccccn1`: -0.0541; `CCCN1C(=O)[C@@]2(Cc3ccccc3)N=C(c3ccc(OCCCO)cc3)O[C@H]2c2ccccc21`: -0.206. Consider `NC(=O)NCC#Cc1ccc2c(c1)[C@]1(C(=O)N2)[C@H](c2ccc(OCCO)cc2)N2[C@H](c3ccccc3)[C@H](c3ccccc3)OC(=O)[C@H]2[C@@H]1C(=O)N1CCN(c2ncccn2)CC1`, for which the composite z-score is -0.149. The value for `C=CCC(OC(C)=O)[C@@H]1[C@@H](N(Cc2cccc3ccccc23)C(=O)c2ccc(C)cc2)c2cc(OCCCO)ccc2N1C(=O)c1ccc2ccccc2c1` (some centres not stated) was -0.152. As for `COc1ccc([Si](C)(C)[C@@H]2[C@@H](CC(=O)N(CCO)Cc3ccccc3)O[C@]3(C(=O)N(Cc4ccc(N5CCOC5=O)cc4)c4ccccc43)[C@H]2C)cc1`, the composite z-score was -0.0333. The value for `COc1ccccc1CN1C(=O)c2ccccc2[C@](Cc2ccccc2I)(C(=O)NCCN2CCOCC2)[C@@H]1c1ccc(CO)cc1` was -0.108; that for `CN(C)CCCN1C(=O)[C@@]2(Cc3ccccc31)c1ccccc1C(=O)N(Cc1ccccc1)[C@H]2c1ccc(CO)cc1` was -0.176.

Take `Cc1ccc(S[C@]2(C(=O)O)CC(=O)N(Cc3ccccc3C(F)(F)F)[C@@H]2c2ccc(CO)cc2)cc1`: the composite z-score was -0.313. On to `CCOC(=O)C1=CC[C@@H](c2ccccc2)N(S(=O)(=O)c2ccc(C)cc2)[C@H]1C=C(C)C`, for which the composite z-score was determined as 0.394. The value for `COCCOC(=O)N1C(=O)[C@@]2(c3cc(C#CCNC(N)=O)ccc31)[C@H](C(=O)N1CCCCCCC1)[C@H]1C(=O)O[C@H](c3ccccc3)[C@H](c3ccccc3)N1[C@@H]2c1ccc(OCCO)cc1` was 0.0471. The value for `CC(C)CNC(=O)[C@@]1(C)c2ccccc2C(=O)N(Cc2ccccc2)[C@H]1c1ccc(CO)cc1` was -0.395. The molecule `C=CCC(OC(C)=O)[C@@H]1[C@@H](N(Cc2ccc(-c3ccccc3)cc2)C(=O)c2cccc3ccccc23)c2cc(OCCCO)ccc2N1C(=O)c1ccc2ccccc2n1` (some centres not stated) returned a composite z-score of -0.0282.

These data come from PubChem BioAssay.
